The molecules below were run against Solute carrier family 2, facilitated glucose transporter member 1 (Homo sapiens) (UniProt P11166) (assay: ST_JUDE_LEISH: Cytotoxicity at 2uM final concentration against transgenic Leishmania Mexicana promastigotes LmGLUT1 that are glucose transport deficient and complemented with the human glucose transporter GLUT1. Activity is measured by DNA content using SYBR green in vitro).
Type: functional

Sequence of Solute carrier family 2, facilitated glucose transporter member 1 (Homo sapiens) (P11166 whole entry): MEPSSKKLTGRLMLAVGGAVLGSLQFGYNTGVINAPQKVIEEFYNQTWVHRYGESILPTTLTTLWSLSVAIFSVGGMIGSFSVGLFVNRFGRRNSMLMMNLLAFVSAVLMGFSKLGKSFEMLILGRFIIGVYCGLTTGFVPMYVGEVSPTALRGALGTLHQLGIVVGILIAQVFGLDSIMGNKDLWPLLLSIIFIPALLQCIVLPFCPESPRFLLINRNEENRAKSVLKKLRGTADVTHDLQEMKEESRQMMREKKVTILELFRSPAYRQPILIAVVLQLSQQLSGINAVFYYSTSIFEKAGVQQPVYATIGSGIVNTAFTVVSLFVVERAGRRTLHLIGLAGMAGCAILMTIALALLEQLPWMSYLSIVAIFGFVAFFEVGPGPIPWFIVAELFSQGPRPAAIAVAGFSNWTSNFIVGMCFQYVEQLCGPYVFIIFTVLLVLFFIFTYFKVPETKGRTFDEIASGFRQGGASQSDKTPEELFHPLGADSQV

Q: With `O=C(Nc1ccc(OC2CCN(Cc3ccccc3)C2)c(Cl)c1)c1ccc(F)cc1` (stereo not given) as the molecule, how does the inhibition read?
A: Its inhibition is -5.06%.

Q: With `Cc1[nH]c(C)c(-c2ccc(OCc3ccc(OC(F)(F)F)cc3)nc2)c(=O)c1Br` as the molecule, how does the inhibition read?
A: Its inhibition is 8.89%.

Q: `Nc1nc(N)c2c(Oc3cccc(Cl)c3)cccc2n1` was tested. Which inhibition did it give?
A: The inhibition was 1.52%.

Q: `Oc1ccc(CCNc2nc(NCCCOc3cc(CN4CCCCC4)ccc3F)nc(N3CCNCC3)n2)cc1` was tested. Which inhibition did it give?
A: The inhibition was 1.98%.

Q: `COc1cc(-c2nnc(SCC(=O)Nc3cc(C)on3)n2C)cc(OC)c1O` was tested. Which inhibition did it give?
A: Its inhibition is 7.83%.

Q: `COc1ccc(C2SCC(=O)N2CCc2ccc(OC)c(OC)c2)cc1` (stereo not given) was tested. Which inhibition did it give?
A: Its inhibition is 2.35%.

Q: `O=C(NC1CCCc2ccccc21)[C@@H]1CCCN1C(=O)c1ccc(O)c(-c2cccc([N+](=O)[O-])c2)c1` (stereo not given in full) was tested. Which inhibition did it give?
A: The inhibition was 2.69%.

Q: `O=C(COc1ccc(F)cc1)NC1CCN(c2ccnc3cc(Cl)ccc23)C1` (stereo not given) was tested. Which inhibition did it give?
A: The inhibition was 7.22%.

Q: `Cc1cc(-c2cccc(CNCc3ccc(F)cc3)c2)ccc1S(=O)(=O)NCCN1CCCC1` was tested. Which inhibition did it give?
A: The inhibition was -0.89%.

Q: With `Cc1cc(C2CCN(CCCCNC(=O)c3ccc(-c4ccc(C(F)(F)F)cc4)cc3)CC2)c(C)cc1OCCOC1CCCCO1` (stereo not given) as the molecule, how does the inhibition read?
A: Its inhibition is 1.45%.

Q: Which inhibition does the source give for `Cn1nc(-c2ccc(NC(=O)Nc3cc(C(F)(F)F)ccc3F)c(F)c2)c2cnc(NCCCn3ccnc3)nc21` here?
A: The inhibition was -0.19%.

Q: `COc1cc(OC)cc(-c2nc3ccc(OCCN(C)C)c(C#N)c3[nH]2)c1` was tested. Which inhibition did it give?
A: Its inhibition is 0.95%.

Q: With `COc1cc(NC(=O)c2c(-c3c(Cl)cccc3Cl)noc2C)c(OC)cc1Cl` as the molecule, how does the inhibition read?
A: Its inhibition is 3%.

Q: Which inhibition does the source give for `CCCc1cc(OC)c(C[C@H]2c3cc(O)c(Cl)cc3CCN2C)cc1OC` here?
A: Its inhibition is 0.24%.

Q: `CC(CN1CCN(C)CC1)C(=O)Nc1ccc(-c2ccc(-c3nc4cc(F)ccc4[nH]3)cc2)cc1` (stereo not given) was tested. Which inhibition did it give?
A: The inhibition was 9.06%.
